Drawing on PubChem BioAssay, this text covers composite z-score for 26 compounds.

SMILES strings stand for the structures.

This assay is described as follows: probe aCHRDL2 binding to arrayed compounds – biochemical, biotinylated probe, 635/667 nm fluorescence, primary screen (AID 1100). The following applies: small-molecule microarray, higher = more signal.
Regarding `CCOC(=O)C[C@H]1[C@H](OC(=O)c2cc3ccccc3oc2=O)[C@@H](NC(=O)c2ccc3ccccc3n2)c2cc(OCCCO)ccc2N1C(=O)c1ccc2ccccc2n1`, the composite z-score is -0.033. In the case of `CN1C(=O)C2C=CC(C(O)C3CCCCC3)N(N(c3ccccc3)c3ccccc3)C2C1=O` (stereo unspecified) it was 0.895.

As to `COc1ccccc1CN1C(=O)c2ccccc2[C@@H](C(=O)NCC(C)C)[C@@H]1c1ccc(CO)cc1`, the composite z-score turned out to be 0.705. In the case of `COC(=O)[C@@]1(Cc2ccccc2)[C@H]2c3cc(C(=O)N(C)C)n(Cc4ccc(O)c(OC)c4)c3C[C@H]2CN1C(=O)c1ccccc1` it was 0.295. In the case of `CCOC(=O)C[C@H]1[C@H](OC(=O)c2ccccc2-c2ccccc2)[C@@H](NC(=O)c2ccccc2)c2cc(OCCCO)ccc2N1C(=O)Cc1ccc(OC)cc1` it was 0.0247; in that of `CCC[C@@H]1C[C@@]1(CCC)[C@@H](NC(=O)c1ccco1)c1ccc(Cl)cc1`, 0.762; in that of `CN(C)CCCN1C(=O)[C@@]2(Cc3ccccc31)c1ccccc1C(=O)N(Cc1ccccc1)[C@H]2c1ccc(CO)cc1`, 0.113. Take `O=C(NCc1ccccc1)[C@]1(Cc2ccccc2)N=C(c2ccc(OCCCO)cc2)O[C@@H]1c1ccccc1`: the composite z-score was found to be 0.75. With `O=C1c2ccccc2[C@](Cc2ccccc2I)(C(=O)NC2CC2)[C@H](c2ccc(CO)cc2)N1Cc1ccccc1Cl` the figure was 0.995. On to `C=C(C(=O)CC[C@H](OC(=O)c1cccnc1)c1ccc(OCCO)cc1)C(C)C`, for which the composite z-score is -0.049. In the case of `COCCOC(=O)N1C(=O)[C@@]2(c3cc(C#CCCO)ccc31)[C@H](C(=O)N1CCc3cc(OC)c(OC)cc3C1)[C@H]1C(=O)O[C@H](c3ccccc3)[C@H](c3ccccc3)N1[C@@H]2c1ccc(OCCO)cc1` it was -0.199. In the case of `C[N+](C)(C)CCCC[C@@H]1NC(=O)[C@H]2C[C@@H](C(=O)NCCCCCCN)[C@@H](c3cccc(OCCO)c3)N2C1=O` it was 0.984. With `COC(=O)C(CC#Cc1ccc2c(c1)[C@]1(C(=O)N2)[C@H](c2ccc(O)cc2)N2[C@H](c3ccccc3)[C@H](c3ccccc3)OC(=O)[C@H]2[C@@H]1C(N)=O)C(=O)OC` the figure was 0.613. In turn, `CN(C)C(=O)[C@@]1(CCC(=O)OC(C)(C)C)N=C(c2ccc(OCCCO)cc2)O[C@H]1c1ccccc1N=[N+]=[N-]` showed a composite z-score of 0.837. With `CCOC(=O)C[C@H]1[C@H](OC(=O)Cc2ccc3c(c2)OCO3)[C@@H](NC(=O)c2ccccc2)c2cc(OCCCO)ccc2N1C(=O)c1ccc2ccccc2n1` the figure was -0.329; with `O=[N+]([O-])c1ccc(C[n+]2ccc(-c3ccc(CO)cc3)cc2)o1`, 0.192. In the case of `NC(=O)[C@H]1[C@@H]2C(=O)O[C@@H](c3ccccc3)[C@@H](c3ccccc3)N2[C@@H](c2ccc(O)cc2)[C@]12C(=O)Nc1ccc(C#CC3(O)CCCCCC3)cc12` it was 0.0715. As to `CN(C)C(=O)[C@@]1(Cc2ccccc2N=[N+]=[N-])N=C(c2ccc(OCCCO)cc2)O[C@H]1c1ccccc1N=[N+]=[N-]`, the composite z-score was 0.7. Take `NC(=O)NCC#Cc1ccc2c(c1)[C@]1(C(=O)N2)[C@H](c2ccc(O)cc2)N2[C@H](c3ccccc3)[C@H](c3ccccc3)OC(=O)[C@H]2[C@@H]1C(N)=O`: the composite z-score came out at 0.55. In the case of `NC(=O)NCC#Cc1ccc2c(c1)[C@]1(C(=O)N2)[C@H](c2ccc(OCCO)cc2)N2[C@H](c3ccccc3)[C@H](c3ccccc3)OC(=O)[C@H]2[C@@H]1C(=O)N1CCN(c2ncccn2)CC1` it was -0.417. In the case of `O=C1N(Cc2ccccc2)c2ccccc2[C@H]2OC(c3ccc(OCCCO)cc3)=N[C@@]12CCS(=O)(=O)c1ccccc1` it was 0.584. In the case of `COCC(=C=CC[C@@H](O)c1ccccc1OCCO)C[C@@H](O)c1ccccn1` it was -0.0356; in that of `COc1ccc(C#Cc2ccc3c(c2)[C@]2(C(=O)N3)[C@H](c3ccc(OCCO)cc3)N3[C@H](c4ccccc4)[C@H](c4ccccc4)OC(=O)[C@H]3[C@@H]2C(=O)N2CCN(c3ncccn3)CC2)cc1`, -0.275; in that of `COc1ccc(C(=O)Nc2ccc3c(c2)[C@]2(O[C@@H](CCO)[C@H]([Si](C)(C)c4ccc(OC)cc4)[C@H]2C)C(=O)N3Cc2ccccc2)cc1`, -0.0221. For the compound `CC(C)C[C@@H]1NC(=O)[C@@]23C(=O)N[C@@H](Cc4ccccc4)C2[C@H](C)[C@@]2(C)O[C@H]2C3/C=C/C/C=C\CNC(=O)[C@@H]2CCCN2C1=O` (stereo partly specified), the composite z-score was -0.719. With `Cc1cc(C)c(C(O)C2C=CC3C(=O)N(c4ccccc4)C(=O)C3N2Nc2ccc([N+](=O)[O-])cc2)c(C)c1` (stereo unspecified) the figure was 0.911.
